Results on ten molecules are retold here after PubChem BioAssay (Tox21).

Several values for one entry are separate records, joined by “and”; a condition that tells them apart may be missing. Equal entries are not always repeated. Results filed as inconclusive are left out. A structure can be active in one record and inactive in another. Activity calls are given as the source filed them. Unless noted, the call rests on the fitted dose curve; in most records, active means well fitted curve in the direction sought with a large enough effect in the repeat runs; inconclusive means weak or mixed curves; inactive means no such curve, though single readings can be large; an effect the other way counts as inactive or inconclusive.

Assay [1] is described as follows: qHTS assay to identify small molecule antagonists of the glucocorticoid receptor (GR) signaling pathway - cell viability counter screen (AID 720693). Further: nearly all actives have a fitted effect of over 55% in size.
The nature of assay [2]: qHTS assay for identifying genotoxic compounds that show differential cytotoxicity against isogenic chicken DT40 cell lines with known DNA damage response pathways - wild type cell line (AID 743012). Further: nearly all actives have a fitted effect of over 60% in size. Further: potency means the concentration at half of the fitted maximal effect. An outline of the steps: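 300 wt DT40 cells/well; cpd (DMSO) pintool-transferred after ~0.5 h at 37 C/5% CO2; 40 h incubation; CellTiter-Glo added, 30 min RT; luminescence read.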
Background: qHTS replaces the single test concentration by a dilution series.

The nature of assay [3]: qHTS assay for identifying genotoxic compounds that show differential cytotoxicity against isogenic chicken DT40 cell lines with known DNA damage response pathways - Rev3 mutant cell line (AID 743014). Further: nearly all actives have a fitted effect of over 55% in size. Further: potency means the concentration at half of the fitted maximal effect.
The nature of assay [4]: qHTS assay for identifying genotoxic compounds that show differential cytotoxicity against isogenic chicken DT40 cell lines with known DNA damage response pathways - Rad54/Ku70 mutant cell line (AID 743015). Further: nearly all actives have a fitted effect of over 60% in size. Further: potency means the concentration at half of the fitted maximal effect.
Assay [5] can be described thus: qHTS assay to identify small molecule antagonists of the androgen receptor (AR) signaling pathway - cell viability counter screen (AID 743033; further: nearly all actives have a fitted effect of over 45% in size).
Assay [6] concerns the target Estrogen receptor (Homo sapiens) (UniProt P03372). The assay can be described thus: qHTS assay to identify small molecule antagonists of the estrogen receptor alpha (ER-alpha) signaling pathway (AID 743069; active means well fitted curve in the direction sought with a large enough effect in the signal ratio in the repeat runs, not every such curve was filed as active; the % refers to the signal ratio). Summed up: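 Antagonist mode: compounds in DMSO were co-added with 17beta-estradiol to ER-alpha-bla HEK293 cells (2% charcoal-stripped serum) and left 18 h at 37C. Reporter inhibition was measured as FRET fluorescence after 2 h LiveBLAzer substrate at room temperature.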

Assay [7] in a line: qHTS assay to identify small molecule antagonists of the estrogen receptor alpha (ER-alpha) signaling pathway - cell viability counter screen (AID 743074; calls by dose curve;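 further: HEK293 cells carrying ER-alpha-UAS-bla reporter stimulated with 17beta-estradiol; nearly all actives have a fitted effect of over 45% in size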).
For assay [8], the target named is Estrogen receptor (Homo sapiens) (UniProt P03372). The assay can be described thus: qHTS assay to identify small molecule agonists of the estrogen receptor alpha (ER-alpha) signaling pathway (AID 743075; calls by dose curve;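 further: HEK293 GripTite cells with ER-alpha and UAS-driven beta-lactamase reporter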).
Estrogen receptor (Homo sapiens), sequence (P03372 whole entry, looked up): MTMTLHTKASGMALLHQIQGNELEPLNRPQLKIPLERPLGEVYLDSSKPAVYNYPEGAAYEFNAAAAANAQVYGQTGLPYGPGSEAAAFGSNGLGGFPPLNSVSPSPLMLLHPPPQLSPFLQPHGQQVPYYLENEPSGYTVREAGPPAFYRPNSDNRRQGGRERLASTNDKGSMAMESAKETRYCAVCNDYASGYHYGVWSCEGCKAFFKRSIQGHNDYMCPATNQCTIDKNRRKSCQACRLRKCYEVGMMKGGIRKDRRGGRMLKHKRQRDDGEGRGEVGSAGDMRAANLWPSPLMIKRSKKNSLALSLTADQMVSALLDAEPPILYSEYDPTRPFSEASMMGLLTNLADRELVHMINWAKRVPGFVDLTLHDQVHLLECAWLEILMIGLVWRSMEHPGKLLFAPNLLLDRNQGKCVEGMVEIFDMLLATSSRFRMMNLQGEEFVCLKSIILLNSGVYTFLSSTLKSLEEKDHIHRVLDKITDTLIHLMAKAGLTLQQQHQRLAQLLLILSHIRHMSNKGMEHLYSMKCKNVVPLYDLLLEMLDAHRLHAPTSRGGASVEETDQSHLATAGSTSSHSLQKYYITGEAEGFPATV
Assay [9] has the same target. Nature of the assay: qHTS assay to identify small molecule agonists of the estrogen receptor alpha (ER-alpha) signaling pathway using the BG1 cell line (AID 743079). Further: nearly all actives have a fitted effect of over 20% in size.
A short description of assay [10]: qHTS assay to identify small molecule antagonists of the estrogen receptor alpha (ER-alpha) signaling pathway using the BG1 cell line (AID 743080; calls by dose curve;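 further: BG1 cells stimulated with 17beta-estradiol alongside compound; series mostly up to about 70 µM; nearly all actives have a fitted effect of over 25% in size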). Summed up: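 Quantitative HTS on the Tox21 10K library: BG1 cells with endogenous ER-alpha and ERE-luciferase reporter, 17beta-estradiol stimulation, 21.5 h compound exposure, luminescence endpoint with parallel fluorescence cytotoxicity counter-read.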

Assay [11] is described as follows: qHTS assay to identify small molecule antagonists of the estrogen receptor alpha (ER-alpha) signaling pathway using the BG1 cell line - cell viability counter screen (AID 743081).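 Further: compound given together with 17beta-estradiol as the ER stimulus; series mostly up to about 70 µM; nearly all actives have a fitted effect of over 45% in size.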
For assay [12], the target named is Aromatase (Homo sapiens) (UniProt P11511). The assay can be described thus: qHTS assay to identify aromatase inhibitors (AID 743083). Further: series mostly up to about 70 µM; nearly all actives have a fitted effect of over 55% in size.
Aromatase (Homo sapiens), sequence (P11511 whole entry, looked up): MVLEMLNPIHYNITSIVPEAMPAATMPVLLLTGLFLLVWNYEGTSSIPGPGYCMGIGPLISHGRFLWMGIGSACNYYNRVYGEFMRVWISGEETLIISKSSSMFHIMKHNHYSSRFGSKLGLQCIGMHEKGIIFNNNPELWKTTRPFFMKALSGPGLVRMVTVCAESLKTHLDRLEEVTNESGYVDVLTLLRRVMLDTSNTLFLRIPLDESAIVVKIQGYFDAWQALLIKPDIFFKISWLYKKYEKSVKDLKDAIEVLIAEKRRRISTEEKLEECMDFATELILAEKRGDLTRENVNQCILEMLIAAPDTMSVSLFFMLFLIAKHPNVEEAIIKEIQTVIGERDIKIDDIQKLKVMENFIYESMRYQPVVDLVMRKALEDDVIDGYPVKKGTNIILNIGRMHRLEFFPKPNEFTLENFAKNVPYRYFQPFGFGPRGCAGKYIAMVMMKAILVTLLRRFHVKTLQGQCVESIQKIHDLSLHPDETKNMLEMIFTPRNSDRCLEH
Assay [13] is described as follows: qHTS assay to identify small molecule antagonists of the thyroid receptor (TR) signaling pathway (AID 743065). Further: nearly all actives have a fitted effect of over 55% in size. Further: potency means the concentration at half of the fitted maximal effect. An outline of the steps: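 Antagonism measured as loss of luciferase signal in GH3 cells stably carrying a TRE-luciferase reporter, co-treated with compound and T3 (1 nM final) for 23.5 h at 37 C. Viability was read in the same well by CellTiter-Fluor.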

The test system of assay [14] is thyroid hormone receptor (rat, GH3 cells). The assay can be described thus: qHTS assay to identify small molecule agonists of the thyroid receptor (TR) signaling pathway (AID 743066; calls by dose curve).
Assay [15] is described as follows: qHTS assay to identify small molecule antagonists of the thyroid receptor (TR) signaling pathway - cell viability counter screen (AID 743064). Further: nearly all actives have a fitted effect of over 50% in size. Further: potency means the concentration at half of the fitted maximal effect. An outline of the steps:
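Plate GH3.TRE-Luc cells; incubate 4 h at 37 °C; add compound, then T3 to 1 nM final; incubate 23.5 h; add CellTiter-Fluor; incubate 30 min at 37 °C, 5% CO2; read fluorescence.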

For assay [16], the target named is Androgen receptor (Homo sapiens) (UniProt P10275). The assay can be described thus: qHTS assay to identify small molecule agonists of the androgen receptor (AR) signaling pathway using the MDA cell line (AID 743040; further: nearly all actives have a fitted effect of over 20% in size). Summed up:
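Luciferase agonist assay: 16 h compound exposure at 37C without CO2 in MDA-kb2 AR-luc cells, whose MMTV promoter responds to both AR and GR. Luminescence measured after 30 min room-temperature incubation with ONE-Glo.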

The nature of assay [17]: qHTS assay to identify small molecule antagonists of the androgen receptor (AR) signaling pathway using the MDA cell line - cell viability counter screen (AID 743041; further: nearly all actives have a fitted effect of over 45% in size). An outline of the steps:
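Viability read by CellTiter-Fluor fluorescence in the same wells as the antagonist screen, added after 15.5 h of a 16 h, 37C exposure. Human breast carcinoma MDA-kb2 AR-luc cells, compounds co-dosed with agonist R1881.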

The target of assay [18] is Androgen receptor (Homo sapiens) (UniProt P10275). The assay can be described thus: qHTS assay to identify small molecule antagonists of the androgen receptor (AR) signaling pathway using the MDA cell line (AID 743042; further: nearly all actives have a fitted effect of over 55% in size). An outline of the steps:
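Antagonist mode: compounds plus R1881 agonist added to MDA-kb2 AR-luc cells, incubated 16 h at 37C. Luciferase reporter luminescence quantified, with multiplexed CellTiter-Fluor readout for cell viability.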

For assay [19] the target is unchanged. Nature of the assay: qHTS assay to identify small molecule antagonists of the androgen receptor (AR) signaling pathway (AID 743035; active means well fitted inhibition curve with a large enough effect in the signal ratio in the repeat runs, not every such curve was filed as active; the % refers to the signal ratio). An outline of the steps:
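In this cell-based reporter screen, compounds were tested in concentration series against R1881-activated HEK293 cells expressing beta-lactamase under UAS control; after 16 h at 37C, FRET substrate was added and fluorescence read 2 h later.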

The target is the same in assay [20]. Nature of the assay: qHTS assay to identify small molecule agonists of the androgen receptor (AR) signaling pathway (AID 743036; active means well fitted activation curve with a large enough effect in the signal ratio in the repeat runs, with a control signal flat, not every such curve was filed as active; the % refers to the signal ratio). Summed up:
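Reporter line: GeneBLAzer AR-UAS-bla-GripTite (HEK293). Steps: plate cells, 4 h rest, add compounds, 16 h at 37C, add LiveBLAzer B/G substrate, 2 h at RT, read fluorescence.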

Androgen receptor (Homo sapiens), sequence (P10275 whole entry, looked up): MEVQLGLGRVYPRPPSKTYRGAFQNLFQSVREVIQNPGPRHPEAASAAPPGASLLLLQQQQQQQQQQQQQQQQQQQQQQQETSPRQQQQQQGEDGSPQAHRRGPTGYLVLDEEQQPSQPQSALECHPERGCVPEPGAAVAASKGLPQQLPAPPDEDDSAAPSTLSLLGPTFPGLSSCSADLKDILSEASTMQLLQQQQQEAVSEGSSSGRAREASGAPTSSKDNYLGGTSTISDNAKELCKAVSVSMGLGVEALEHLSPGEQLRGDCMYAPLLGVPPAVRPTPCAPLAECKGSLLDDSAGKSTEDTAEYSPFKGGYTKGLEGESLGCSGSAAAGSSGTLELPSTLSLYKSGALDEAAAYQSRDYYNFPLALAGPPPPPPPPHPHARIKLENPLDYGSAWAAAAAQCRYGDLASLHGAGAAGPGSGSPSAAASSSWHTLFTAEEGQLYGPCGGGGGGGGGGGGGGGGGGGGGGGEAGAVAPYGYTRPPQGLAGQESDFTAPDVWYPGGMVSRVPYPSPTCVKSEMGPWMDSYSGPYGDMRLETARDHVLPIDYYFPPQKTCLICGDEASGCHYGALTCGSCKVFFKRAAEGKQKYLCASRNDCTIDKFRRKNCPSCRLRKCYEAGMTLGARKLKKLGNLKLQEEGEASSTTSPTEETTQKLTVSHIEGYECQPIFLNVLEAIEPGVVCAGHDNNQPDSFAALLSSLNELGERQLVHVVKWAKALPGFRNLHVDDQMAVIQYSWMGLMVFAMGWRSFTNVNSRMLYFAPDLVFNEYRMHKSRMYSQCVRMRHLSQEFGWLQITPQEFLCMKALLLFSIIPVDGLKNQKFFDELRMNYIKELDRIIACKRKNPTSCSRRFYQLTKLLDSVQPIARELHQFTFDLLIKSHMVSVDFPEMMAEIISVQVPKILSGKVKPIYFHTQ

With `CN1[C@@H]2CC[C@H]1CC(OC(=O)c1cc(Cl)cc(Cl)c1)C2` (some centres undefined), the Potency result in [1], in [5], in assay [6], in [7], in assay [8] and in assay [9] was “inactive” each time. For the same molecule, the Potency result in [10], in assay [11] and in [12] was “inactive” each time. Besides, the Potency in [2] was 3.76 µM (active); in assay [3] it was 2.98 µM (active); in assay [4] it was 5.96 µM (active).

Consider `C=COC(C)=O`, for which the Potency entry in assay [1], in assay [2], in assay [3], in assay [4], in [5] and in assay [13] was “inactive” in each case. Further, the Potency entry in [14], in assay [7], in [11] and in assay [12] was “inactive” throughout.

In the case of `C=CC(=O)OC`, the Potency entry in assay [1], in assay [2], in assay [3], in assay [4], in assay [5] and in assay [15] was “inactive” each time. The Potency result in assay [13], in [14], in assay [7], in assay [11] and in assay [12] was “inactive” in each case.

For `Cn1sc(Cl)cc1=O`, the Potency entry in assay [1], in assay [5], in [14], in assay [6], in [7] and in [8] was “inactive” in each case. Besides, the Potency result in assay [9], in [10], in assay [11] and in assay [12] was “inactive” throughout. The Potency entry in assay [2] is “inactive and 19.3 µM (active)”; in [3], “inactive and 21.7 µM (active)”; in [4], “inactive and 54.5 µM (active)”; in assay [15] it was 68.6 µM (active).

For `O=C(N[C@H](c1ccccc1)[C@@H]1CN2CCC1CC2)c1c(Cl)ccc(C(F)(F)F)c1Cl`, the Potency entry in [1], in [5] and in assay [7] was “inactive” each time. In addition, the Potency in assay [2] was 22 µM (active); in assay [3], 39.2 µM (active); in assay [4] it was 24.7 µM (active); in [15], 15.6 µM (active); in assay [13] it was 39.2 µM (active).

Consider `[O-][Cl+]O`, for which the Potency result in assay [1], in assay [2], in assay [3], in [4], in [5] and in [15] was “inactive” in each case. For the same molecule, the Potency entry in assay [13], in [14], in [6], in [8], in [9] and in assay [10] was “inactive” throughout. For the same molecule, the Potency entry in [11] and in assay [12] was “inactive” each time.

Take `Cc1ccccc1C(=O)Nc1cccc(OC(C)C)c1`: the Potency entry in [1], in assay [16], in assay [17], in assay [18], in assay [14] and in assay [6] was “inactive” each time. Moreover, the Potency result in [7], in [8], in assay [9], in [10], in assay [11] and in assay [12] was “inactive” each time. For the same molecule, the Potency in [2] is 48.6 µM (active); in [3], 30.6 µM (active); in [4], 48.6 µM (active).

Turning to `O=NN1CCCCCC1`, the Potency entry in assay [1], in assay [2], in assay [3], in assay [4], in assay [19] and in assay [16] was “inactive” throughout. In addition, the Potency result in assay [17], in [18], in assay [15], in [13], in [14] and in assay [6] was “inactive” in each case. Moreover, the Potency result in assay [7], in [8], in assay [9], in assay [10], in [11] and in [12] was “inactive” throughout. Further, the molecule was called inactive in assay [20].

Regarding `CN1C(=O)NC(=O)C(C)(C2=CCCCC2)C1=O` (centres undefined), the Potency entry in assay [1], in assay [2], in assay [3], in assay [4], in [5] and in assay [14] was “inactive” in each case. The Potency result in assay [7], in assay [11] and in [12] was “inactive” each time.

Turning to `O=C(C(Cl)(Cl)Cl)C(Cl)(Cl)Cl`, the Potency result in assay [1], in assay [2], in [3], in assay [4], in assay [19] and in assay [16] was “inactive” each time. The Potency result in assay [18], in [13], in assay [14], in assay [6], in assay [7] and in [8] was “inactive” in each case. The Potency result in [9], in assay [10], in assay [11] and in assay [12] was “inactive” each time. The molecule was classed as inactive in [20].
